Results published in PubChem BioAssay (NCI).
Several values for one entry are separate records, joined by “and”; a condition that tells them apart may be missing. Identical values can stand only once. This is part of a sample that, as a whole, favours compounds with a hit. Of some 83,000 tested, about 20% had one in any assay.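 Cells were grown in 96-well plates and exposed to the test compound at a single concentration for 48 hours; results are reported as percent growth, with values below 10 considered active.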 Activity calls are given as the source filed them.

Columns and labels:
Experiment in all cases: NCI-60 one-dose screen, 48 h (100 = growth as untreated, 0 = no growth, -100 = all killed)
Details in all cases: 10 µM unless noted
SK-MEL-2 melanoma = system: SK-MEL-2 melanoma
EKVX NSCLC = system: EKVX NSCLC
SN12C renal = system: SN12C renal
UO-31 renal = system: UO-31 renal
TK-10 renal = system: TK-10 renal
ACHN renal = system: ACHN renal
CAKI-1 renal = system: CAKI-1 renal
A498 renal = system: A498 renal
CCRF-CEM leukemia = system: CCRF-CEM leukemia
MOLT-4 leukemia = system: MOLT-4 leukemia

Row | SMILES | growth (SK-MEL-2 melanoma) | growth (EKVX NSCLC) | growth (SN12C renal) | growth (UO-31 renal) | growth (TK-10 renal) | growth (ACHN renal) | growth (CAKI-1 renal) | growth (A498 renal) | growth (CCRF-CEM leukemia) | growth (MOLT-4 leukemia)
1 | O=C1/C(=C/C=C/c2ccco2)SC(=S)N1Cc1ccccc1 | 102% (inactive) | 98% (inactive) | 99.2% (inactive) | 83.9% (inactive) | 124% (inactive) | 104% (inactive) | 81% (inactive) | 88.9% (inactive) | 93.5% (inactive) | 96.4% (inactive)
2 | C#CCOc1ccc(-c2csc(NC(=O)C=C)n2)cc1NS(=O)(=O)c1cccc2c(N(C)C)cccc12 | 69.4% (inactive) | 66.1% (inactive) | 31.2% (inactive) | 21.9% (inactive) | 63% (inactive) | 9.85% (active) | 36.2% (inactive) | 79.8% (inactive) | 3.87% (active) | 1.79% (active)
3 | COc1cc(-c2nc(-c3ccccc3)[nH]c2-c2ccnc(NCCCNS(=O)(=O)c3ccc(C(F)(F)F)cc3)n2)ccc1Cl | 74.8% (inactive) and 43.8% (inactive) | 30% (inactive) and 44.9% (inactive) | 49.4% (inactive) and 49.5% (inactive) | 46.5% (inactive) and 35.4% (inactive) | 79.1% (inactive) and 61.2% (inactive) | 33.3% (inactive) and 32.6% (inactive) | 31.2% (inactive) and 35.4% (inactive) | 40% (inactive) and 64.3% (inactive) | 6.64% (active) and 21.7% (inactive) | -4.06% (active) and 16.3% (inactive)
4 | COC(=O)c1ccc(NC2=C(Cl)C(=O)c3nc(C)ccc3C2=O)cc1 | 88.3% (inactive) | 76.6% (inactive) | 77% (inactive) | 61.7% (inactive) | 152% (inactive) | 35.1% (inactive) | 80.2% (inactive) | 77.9% (inactive) | 16.1% (inactive) | 19.8% (inactive)
5 | O=C(CCCCCCNC(=O)C(O)(O)C(F)(F)F)Nc1ncc(-c2ccc(Br)cc2)s1 | -27.3% (active) | 21.5% (inactive) | 0.547% (active) | -26.1% (active) | -20.2% (active) | -32.1% (active) | -32.8% (active) | -41.2% (active) | 18.4% (inactive) | 4.21% (active)
6 | NS(=O)(=O)c1ccc(CCn2c(-c3ccc(C(=O)O)cc3)nc(-c3ccccc3)c2-c2ccccc2)cc1 | 104% (inactive) | 100% (inactive) | 101% (inactive) | 90.8% (inactive) | 102% (inactive) | 103% (inactive) | 88.7% (inactive) | 102% (inactive) | 104% (inactive) | 108% (inactive)
7 | Cc1ccc(Nc2nc(SC(C)C)nc(-c3ccccc3)c2C#N)cc1 | 112% (inactive) | 81.7% (inactive) | 95.8% (inactive) | 88.4% (inactive) | 82.1% (inactive) | 88.4% (inactive) | 75.8% (inactive) | 62.3% (inactive) | 81.7% (inactive) | 100% (inactive)
8 | O=C(CCl)Nc1ccc(NC(=O)c2cc(Cl)ccc2O)c(Cl)c1 | 92% (inactive) | 95.9% (inactive) | 68.4% (inactive) | 54.7% (inactive) | 129% (inactive) | 85.8% (inactive) | 59.2% (inactive) | 100% (inactive) | 9.8% (active) | 25.7% (inactive)
9 | CC(=C(c1ccc(OCCN(C)C)cc1)c1ccc(OCCN(C)C)cc1)c1ccc(Cl)cc1 | -59.4% (active) | -12.9% (active) | -33.3% (active) | -64.8% (active) | -72.4% (active) | -80.4% (active) | -81.5% (active) | -76.1% (active) | -45.2% (active) | -49.7% (active)
10 | O=C(CCCCCCNC(=O)C(O)(O)C(F)(F)F)Nc1nc2ccccc2s1 | -7.95% (active) | 27.5% (inactive) | 10.8% (inactive) | -9.93% (active) | -3.74% (active) | -22.7% (active) | -17.8% (active) | -21.7% (active) | 22.6% (inactive) | 15.6% (inactive)
11 | O=C(COc1ccc(/C=C2\C(=O)Nc3cc(Cl)ccc32)cc1)Nc1ccc(Cl)cc1 | 95.6% (inactive) | 78.2% (inactive) | 78.9% (inactive) | 46.5% (inactive) | 127% (inactive) | 57.8% (inactive) | 55.4% (inactive) | 102% (inactive) | 48.9% (inactive) | 50.1% (inactive)
12 | NC1CC2(CCN(c3cnc(C(=O)Nc4cc(F)cc5cccnc45)cn3)CC2)C1 | 101% (inactive) | 81.9% (inactive) | 72.5% (inactive) | 76.1% (inactive) | 88% (inactive) | 79% (inactive) | 79.3% (inactive) | 74.3% (inactive) | 34.7% (inactive) | 40.8% (inactive)
13 | COc1ccc(C(=NNS(=O)(=O)c2ccc(C)cc2)c2ccccc2)cc1OC | 101% (inactive) | 95.4% (inactive) | 98.9% (inactive) | 77.4% (inactive) | 96.6% (inactive) | 98% (inactive) | 80.7% (inactive) | 98.3% (inactive) | 102% (inactive) | 98.3% (inactive)
